# ULK1 primary = inhibitors of human ULK1 kinase; O75385; AlphaScreen Atg13 phosphorylation by ULK1, luminescence; inhibition, % at 5.96 µM; hit rate 1.9% among 30,000; in the data active = inhibition above about 43%
# ASK1 primary = inhibitors of human ASK1 kinase. Q99683. AID 1159602. hit rate 0.99% among 22,000. inhibition, % at 7.44 µM. AlphaScreen MKK6 phosphorylation by ASK1, luminescence; in the data active = inhibition above about 35%
# TruHits interf = counter-screen for ASK1 inhibitors: AlphaScreen optical interference | shares compounds with ASK1 primary | AlphaScreen TruHits beads, signal interference counterscreen | IC50, µM | hit rate 20% among 220;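 active = IC50 of 10 µM or lower in the counterscreen; inactive = IC50 above 10 µM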;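 also: loss of AlphaScreen light from TruHits beads alone with no ASK1 enzyme present; potency of signal reduction so a low IC50 flags an assay artifact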
# A number is an active result; – = inactive; · = not tested or not shown. Shown are actives, neighbours in structure and some others; about 2.5% of the full set was active somewhere.
SMILES,ULK1 primary,ASK1 primary,TruHits interf
N[C@H]1CC[C@@H](C(=O)Nc2cccc3cnccc23)C1,–,–,·
Cc1ncn(-c2ccc(N(c3ncc4cccc(-c5cnn(C(C)C)c5)c4n3)C(C)C)cc2)n1,92,–,·
FC(F)(F)c1ccc(Cn2cnc3c(Nc4ccc(N5CCOCC5)cc4)nc(Nc4ccccc4)nc32)cc1,–,–,·
CCn1c(C)cc(O)c(C(c2ccc(F)cc2)N2CCN(c3ccccc3F)CC2)c1=O (stereo unspecified),–,·,·
CC(C)n1cnc2c(Nc3ccc(N4CCOCC4)cc3)nc(N3CCN(c4ccccn4)CC3)nc21,–,36.3,–
O=C(Nc1ccc2c(c1)OCO2)c1csc(N2CCN(c3ccccn3)CC2)n1,–,–,·
c1ccc(Nc2cc(-c3ccnc(Nc4ccc(N5CCOCC5)cc4)c3)nn2-c2ccccc2)cc1,–,40.8,–
CC(C)n1cnc2c(Nc3ccc(Oc4ccccc4)cc3)nc(N3CCOCC3)nc21,–,41.5,–
c1ccc2c(c1)CCN(c1nccc(Nc3ccc(N4CCOCC4)cc3)n1)C2,–,49.5,–
c1cc(Nc2ccc3c(c2)OCO3)nc(Nc2ccc(N3CCOCC3)cc2)n1,–,47.8,–
FC(F)(F)c1ccc(Cn2cnc3c(NCc4cccc(C(F)(F)F)c4)nc(Nc4ccc5ncccc5c4)nc32)cc1,–,40.0,–
COc1cc(Nc2nc(-c3ccc(N4CCOCC4)nc3)nc3nc[nH]c23)cc(OC)c1OC,–,–,·
CC(C)n1cnc2c(Nc3ccc(N4CCOCC4)cc3)nc(Nc3ccc4ncccc4c3)nc21,–,–,·
CN1CCN(C(=O)c2ccc(-c3nc(NCc4cccc(C(F)(F)F)c4)c4ncn(-c5ccccc5)c4n3)cc2)CC1,–,–,·
c1ccc(-c2cc(NCCCN3CCOCC3)nc(-c3ccccn3)n2)cc1,–,·,·
CCCNc1nc(Nc2ccc(N3CCOCC3)cc2)nc2c1ncn2Cc1ccc(C(F)(F)F)cc1,–,40.2,–
FC(F)(F)c1ccc(Cn2cnc3c(NCc4ccccc4)nc(Nc4ccccc4)nc32)cc1,–,46.1,–
Cn1c(=O)cc(NCCCO)n(Cc2ccc(F)cc2F)c1=O,–,·,·
COc1ccc(CCNc2cc(C)nc(N3CCN(Cc4ccc5c(c4)OCO5)CC3)n2)cc1,–,–,·
O=C(Nc1ccc(N2CCOCC2)cc1)c1cccc(Nc2ccncn2)n1,52,–,·
CC(=O)Nc1ccc(Nc2ccnc(-c3ccc(N4CCOCC4)nc3)n2)cc1,–,–,·
COc1cc(Nc2cc(C)nc(-c3ccc(C(=O)NC4CC4)cc3)n2)cc(OC)c1OC,–,–,·
COc1cc(Nc2nc(Nc3ncccn3)ncc2C)cc(OC)c1OC,–,–,·
CC(C)n1cnc2c(NCc3nc4ccccc4[nH]3)nc(Nc3ccccn3)nc21,–,–,·
CCN(Cc1cccc(OC)c1)C(=O)c1nc2ccc(-c3cn[nH]c3)cc2s1,–,–,·
SMILES,ULK1 primary,ASK1 primary,TruHits interf
c1ccc(Nc2nc(Nc3ccc(N4CCOCC4)cc3)nc3c2ncn3-c2ccsc2)cc1,–,–,·
c1ccc(CN2CCC(Nc3nc(N4CCN(Cc5ccc6c(c5)OCO6)CC4)nc4c3ncn4C3CCCCC3)CC2)cc1,–,35.5,8.66
NC(=O)c1ccc(-c2cc(C(=O)NCCCN3CCCC3=O)ccn2)cc1,–,–,·
Fc1ccc(-c2c(-c3ccnc(Nc4ccc(N5CCOCC5)cc4)c3)noc2NCc2ccccc2)cc1,–,36.6,–
COc1cc2nc(Nc3ccc(N4CCOCC4)cc3)nc(Nc3ccc(NC(C)=O)cc3)c2cc1OC,–,–,·
Cn1cc(-c2cc(Nc3ccc(N4CCOCC4)cc3)ncc2Cl)cn1,61,–,·
CC(C)n1cnc2c(NCc3ccccc3)nc(Nc3ccc(N4CCOCC4)cc3)nc21,–,–,·
c1cnc(Nc2nc(Nc3ccc4c(c3)OCO4)c3ncn(C4CCCCC4)c3n2)cn1,–,–,·
c1ccc(Nc2ccnc(N3CCc4ccccc4C3)n2)cc1,–,–,·
COc1cc(Nc2nc(Nc3ccc4ncccc4c3)ncc2C)cc(OC)c1OC,63,–,·
CC(=O)Nc1ccc(Nc2nc(N3CCN(c4ccccn4)CC3)nc3c2ncn3Cc2ccc(C(F)(F)F)cc2)cc1,–,–,·
Cc1cnc(NC2CCN(Cc3ccccc3)CC2)nc1Nc1ccc(N2CCOCC2)cc1,–,–,·
c1ccc(-c2cc(N3CCC4(CC3)OCCO4)nc(-c3ccccn3)n2)nc1,–,·,·
CCN(CC)c1nc(Nc2ccc(N3CCOCC3)cc2)nc(Nc2ccc(-n3ccnc3)cc2)n1,–,40.8,6.03
COc1cc2nc(Nc3ccc(-n4ccnc4)cc3)nc(Nc3ccc4c(c3)OCO4)c2cc1OC,–,49.0,–
Cc1[nH]ncc1-c1ccc(NC(=O)C2COc3ccc(F)cc3C2)c(N(C)CCN(C)C)c1 (stereo unspecified),–,–,·
Cc1ncn(-c2ccc(Nc3ncc4cccc(-c5cccnc5)c4n3)cc2)n1,–,–,·
c1cc(Nc2ccc3c(c2)OCO3)nc(N2CCN(Cc3ccc4c(c3)OCO4)CC2)n1,–,37.0,–
CNC(=O)c1ncccc1Nc1cc(Nc2ccc3[nH]ncc3c2)ncc1C(F)(F)F,–,–,·
O=C(Nc1ccc2[nH]ncc2c1)C(O)c1ccc(C(F)(F)F)cc1 (stereo unspecified),–,–,·
FC(F)(F)c1ccc(Cn2cnc3c(NCCN4CCOCC4)nc(Nc4ccc(C(F)(F)F)cc4)nc32)cc1,–,–,·
COc1ccc(CCNc2nc(NC3CCN(Cc4ccccc4)CC3)nc3c2ncn3Cc2ccc(C(F)(F)F)cc2)cc1,–,–,·
COc1cc2nc(Nc3cccc(N(C)C)c3)nc(NCc3ccccc3)c2cc1OC,–,–,·
Nc1n[nH]c2c(Br)cc(NC(=O)C3COc4ccccc4O3)cc12 (stereo unspecified),58,–,·
OCCNc1nc(Nc2ccc3ncccc3c2)nc2c1ncn2Cc1ccc(C(F)(F)F)cc1,–,–,·
SMILES,ULK1 primary,ASK1 primary,TruHits interf
CCNc1nc(Nc2ccc(N3CCOCC3)cc2)c2ncn(-c3ccsc3)c2n1,–,–,·
c1ccc(OCCNc2nc(Nc3ccc(N4CCOCC4)cc3)nc3c2ncn3C2CCCCC2)cc1,–,48.2,6.98
c1ccc(CN2CCC(Nc3nc(Nc4ccc(N5CCOCC5)cc4)nc4nc[nH]c34)CC2)cc1,–,36.4,–
COc1cc2nc(Nc3ccc(C(F)(F)F)cc3)nc(Nc3cc(OC)c(OC)c(OC)c3)c2cc1OC,–,–,·
c1cc(Nc2ccc(N3CCOCC3)cc2)nc(Nc2ccc(N3CCOCC3)cc2)n1,–,–,·
CCN(CC)c1nc(Nc2ccc(NC(C)=O)cc2)nc(N2CCc3ccccc3C2)n1,–,–,·
O=C(O)c1cc(O)c(O)c(O)c1,–,·,·
CC(C)n1cnc2c(Nc3ccc4c(c3)OCO4)nc(Nc3ccc(-n4ccnc4)cc3)nc21,55,–,·
CC(C)n1cnc2c(NCCOc3ccccc3)nc(Nc3ccc(-n4ccnc4)cc3)nc21,–,–,·
Nc1cccc(-c2cc(C(=O)NCCOc3ccccc3)ccn2)c1,–,–,·
O=C(N1CCOCC1)N1CCCc2ccccc21,–,·,·
CN(C)CCOc1cc(-c2ccncc2)ccc1NC(=O)C1COc2ccccc2C1 (stereo unspecified),–,–,·
O=C1c2cccc(O)c2C(=O)c2c(O)cccc21,–,·,·
COc1ccc2c(c1)CC(C(=O)Nc1cc(F)c(-c3ccnc(N)n3)c(F)c1)CO2 (stereo unspecified),–,–,·
CCOC(=O)/C(C)=C(\C)NCCN/C(C)=C(\C)C(=O)OCC,–,·,·
c1ccc(OCCNc2nc(Nc3ccncc3)nc3c2ncn3C2CCCCC2)cc1,–,–,·
CN(C)CCNc1onc(-c2ccnc(Nc3ccc(N4CCOCC4)cc3)c2)c1-c1ccc(F)cc1,–,–,·
Cc1[nH]ncc1-c1ccc2nc(NC(=O)C3COc4ccc(F)cc4C3)sc2c1 (stereo unspecified),–,38.7,–
